Experimental data as given in PubChem BioAssay AID504375 (National Center for Advancing Translational Sciences (NCATS), 2011).
In all, about 1,600 compounds went through this assay and about 25 (2%) were called active. About 7% were inconclusive and are not listed. The full list was thinned out, with actives kept by preference. A number with no mark means an inactive call. The call rests on the fitted dose curve; in most records, active means well fitted inhibition curve with a large enough effect; inconclusive means small, poorly fitted or top-dose-only effect, or effect the other way; inactive means no such curve, though single readings can be large or run the other way.

Target: Runt-related transcription factor 1 (Homo sapiens) + Core-binding factor subunit beta (Homo sapiens) (UniProt Q01196+Q13951)
Sequence (Q01196 whole entry, looked up): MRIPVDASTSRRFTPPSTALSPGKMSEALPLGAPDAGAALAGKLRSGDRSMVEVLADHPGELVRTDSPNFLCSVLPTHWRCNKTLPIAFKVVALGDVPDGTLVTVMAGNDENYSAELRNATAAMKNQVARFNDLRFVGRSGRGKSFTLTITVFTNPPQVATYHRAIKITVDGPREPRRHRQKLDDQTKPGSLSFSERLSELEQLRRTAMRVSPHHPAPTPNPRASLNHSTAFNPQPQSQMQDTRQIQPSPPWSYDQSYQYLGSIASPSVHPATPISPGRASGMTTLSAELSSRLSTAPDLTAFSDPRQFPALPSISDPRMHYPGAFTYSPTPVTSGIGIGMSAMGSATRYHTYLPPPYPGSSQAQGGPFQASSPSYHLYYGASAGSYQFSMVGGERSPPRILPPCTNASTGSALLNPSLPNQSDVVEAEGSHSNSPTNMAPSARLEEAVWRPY
Sequence (Q13951 whole entry, looked up): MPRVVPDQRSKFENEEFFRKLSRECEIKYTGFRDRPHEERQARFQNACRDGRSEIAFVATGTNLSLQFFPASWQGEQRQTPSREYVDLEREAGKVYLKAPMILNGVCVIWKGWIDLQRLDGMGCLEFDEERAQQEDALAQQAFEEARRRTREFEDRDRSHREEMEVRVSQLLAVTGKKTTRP
Assay: qHTS Assay for Compounds Blocking the Interaction Between CBF-beta and RUNX1 for the Treatment of Acute Myeloid Leukemia: Hit Validation with Orthogonal Assay
Details: CBFbeta-RUNX1 binding orthogonal assay, biochemical; series mostly up to 41 µM; activity change, negative = inhibition: at the top concentration
How it was run: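 Compound was incubated for 30 min with biotin-RUNX1 plus His6-CBF-beta at 30 nM per protein. Binding was then detected by TR-FRET between terbium anti-His antibody and 5 nM streptavidin-XL665, read after 90 min, in the same buffer as the AlphaScreen primary assay.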
On the % scale 0 is the no-effect control and ±100 the full control effect; potency means the concentration at half of the fitted maximal effect.

| Compound | activity change, negative = inhibition | Potency |
| --- | --- | --- |
| c1ccc2oc(-c3ccn[nH]3)cc2c1 | 13% |  |
| C/C(=N\NC(=O)c1cc(-c2cccc([N+](=O)[O-])c2)n[nH]1)c1ccc(F)cc1 | 24.3% |  |
| Cc1nc(SCc2cccc(F)c2)c2oc3ccccc3c2n1 | -3.14% |  |
| CCN(CC)S(=O)(=O)c1ccc(/C=C/C(=O)Nc2ccc(N3CCOCC3)cc2)cc1 | 8.12% |  |
| CN1c2ccccc2C(=O)/C(=C\Nc2ccc(F)cc2)S1(=O)=O | 3.72% |  |
| Cc1c(-c2ccccc2)[n+](=O)c(-c2ccc(Br)cc2)c(C)n1[O-] | 26.5% |  |
| Cn1nc2c3ccccc3n(Cc3ccc(F)cc3)c2nc1=S | 12% |  |
| S=c1[nH]nc(-c2cccs2)n1C1CCCCC1 | -14.4% |  |
| Cc1cc(O)c(C=O)c2c1C(=O)Oc1c(COC(=O)/C=C/C(=O)O)c(O)c(C(=O)O)c(C)c1O2 |  | 28.2 µM (active) |
| COC(=O)c1scc(C)c1NC(=O)/C=C/C(=O)O | -12.4% |  |
| CCc1sc(N)nc1-c1ccccc1 | 9.08% [at 22.1 µM] |  |
| c1ccc(N2CCOCCOCCOCCOCC2)cc1 | -0.0612% |  |
| CC(=O)Oc1cc2c3c(c1)/C(=C1/SC(=S)NC1=O)C(=O)N3C(C)(C)C=C2C | 14.8% |  |
| Cc1nc([N+](=O)[O-])cn1CC(O)c1ccccc1 (centres undefined) | 20.8% |  |
| S=c1[nH]nc([C@@H]2C[C@H]2c2ccccc2)n1-c1ccccc1Cl | -7.38% |  |
| CC(=O)Nc1ccc(Nc2cc(C(C)C)nc3c(-c4ccccc4)c(C)nn23)cc1 | 9.96% |  |
| CC(C)NC(=O)NNC(=O)Cn1nnc(-c2cccc(Cl)c2Cl)n1 | 2.25% |  |
| Cc1ccc(N/N=C(\C#N)C(=N)N2CCCCC2)cc1 | 59.2% |  |
| CSCC[C@H](NC(=O)OC(C)(C)C)C(=O)N/N=C/c1cccc2nccnc12 | 33.1% |  |
| C/C(=N\NC(=O)Cn1nc(C)cc1C)c1ccc([N+](=O)[O-])cc1 | 53.1% |  |

| Compound | activity change, negative = inhibition | Potency |
| --- | --- | --- |
| COc1ccc(C2=NOC(CNC(=S)N3CCOCC3)C2)cc1 (centres undefined) | 8.59% |  |
| O=C(Oc1c(-c2ccccc2)c(=O)n2c3c(cccc13)CC2)c1ccccc1 | -10% |  |
| CN(C)c1cc(-c2ccc(Cl)cc2Cl)oc(=O)c1Cl | 32.5% |  |
| COc1ccccc1OCc1ccc(C(=O)NN)o1 | 0.502% |  |
| Cc1nc2ccccc2nc1N1CCCC1 | 17.1% |  |
| Clc1nc(Cl)nc(-c2cn(-c3ccccc3)c3ccccc23)n1 | -21.3% |  |
| Cc1nn(C)c(Sc2ccccn2)c1[N+](=O)[O-] | 17.8% |  |
| NS(=O)(=O)c1ccc(N/N=C/c2ccc(C(=O)O)cc2)c([N+](=O)[O-])c1 | 94.8% |  |
| CN1CCN(C(=O)C23CC4CC(C)(CC(C)(C4)C2)C3)CC1 | -9.9% |  |
| COc1ccc(NS(=O)(=O)c2ccc(Cl)s2)cn1 | 7.73% |  |
| Fc1c(CSC(=S)N2CCOCC2)cccc1CSC(=S)N1CCOCC1 | 8.61% |  |
| CCOC(=O)COc1nc2c(c(-c3ccco3)c1C#N)CCc1ccccc1-2 | 0.967% |  |
| O=[N+]([O-])c1ccc(-c2cn3c(n2)CCC3)cc1 | 27.4% |  |
| COc1ccccc1/C=C/C=N/n1c(-c2ccccn2)n[nH]c1=S | 11.2% |  |
| OCCNc1nc2ccccc2nc1NCCO | 0.991% |  |
| CC(C)(C)NC(=O)c1cccc2c1C(=O)c1ccccc1-2 | 19.1% |  |
| COc1ccc2nc(-c3ccc(Cl)cc3)cc(C(=O)O)c2c1 | 34.7% |  |
| O=C(Nc1ccc2ccccc2c1)c1ccc(Cl)cc1Cl | -9.19% |  |
| CC(C)(C)OC(=O)N1CCCN(C(=O)Nc2ccc(C(F)(F)F)cc2)CC1 | 9.91% |  |
